The record followed here is publication PMC7862700, “An all-to-all approach to the identification of sequence-specific readers for epigenetic DNA modifications on cytosine”.

Holding throughout (experiment): DAPPL (digital affinity profiling via proximity ligation, sequencing); 10 mM Tris-HCl pH 7.5, 50 mM NaCl, 1 mM DTT, 4% glycerol, room temperature, 30 min; GST-TFs on glutathione beads, 16-mer random dsDNA library, 0.1% formaldehyde crosslink after washing; high values mean tight binding
Holding throughout (conditions): protein: recombinant; tags: N-terminal GST; dsDNA, one strand shown

One assay deals with T1, FLI1 (Homo sapiens, UniProt Q01543 1-452).
T1 sequence: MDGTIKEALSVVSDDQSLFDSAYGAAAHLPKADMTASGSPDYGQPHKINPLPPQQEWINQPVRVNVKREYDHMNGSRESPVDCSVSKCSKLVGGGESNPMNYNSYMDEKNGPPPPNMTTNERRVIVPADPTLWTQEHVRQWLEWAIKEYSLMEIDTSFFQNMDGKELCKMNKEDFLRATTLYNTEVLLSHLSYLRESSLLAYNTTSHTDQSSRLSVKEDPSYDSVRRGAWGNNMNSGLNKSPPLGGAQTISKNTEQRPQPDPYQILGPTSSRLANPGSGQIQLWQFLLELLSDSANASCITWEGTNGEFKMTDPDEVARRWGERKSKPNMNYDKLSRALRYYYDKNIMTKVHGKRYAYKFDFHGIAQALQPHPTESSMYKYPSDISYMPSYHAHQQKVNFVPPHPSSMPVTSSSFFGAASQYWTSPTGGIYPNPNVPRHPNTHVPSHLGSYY
The gist of the method: (§1)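 Pools of DNA-barcoded human transcription factors, expressed in yeast as GST fusions on glutathione beads and combined with a tag-only sample, were incubated with 200 nmole of a 16-mer random double-stranded DNA library. Incubation took 30 min at room temperature in Tris/NaCl/DTT/glycerol buffer and was followed by washing, 0.1% formaldehyde crosslinking, proximity ligation (BsaI/T4 ligase, 1 h, 37 °C), PCR amplification and sequencing on an Illumina NextSeq500. Binding signal is the ratio of a hexamer's read frequency for a factor to its frequency for the tag-only sample.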

For a further assay, the target named is T2, ELK1 (Homo sapiens, UniProt P19419 1-428).
T2 sequence: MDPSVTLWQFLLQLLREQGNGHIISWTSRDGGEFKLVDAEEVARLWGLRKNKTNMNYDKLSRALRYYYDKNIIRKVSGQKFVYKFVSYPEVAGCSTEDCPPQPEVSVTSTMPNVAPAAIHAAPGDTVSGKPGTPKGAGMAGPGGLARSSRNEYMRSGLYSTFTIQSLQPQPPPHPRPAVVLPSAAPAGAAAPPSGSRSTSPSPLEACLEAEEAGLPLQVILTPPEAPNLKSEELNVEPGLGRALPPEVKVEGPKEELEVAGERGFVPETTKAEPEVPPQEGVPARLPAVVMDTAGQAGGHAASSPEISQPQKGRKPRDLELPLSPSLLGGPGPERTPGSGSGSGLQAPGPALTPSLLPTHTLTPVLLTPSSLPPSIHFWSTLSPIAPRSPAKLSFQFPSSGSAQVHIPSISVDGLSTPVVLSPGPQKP
The gist of the method: as §1

For a further assay, the target named is T3, GABPA (Homo sapiens, UniProt Q06546 1-454).
T3 sequence: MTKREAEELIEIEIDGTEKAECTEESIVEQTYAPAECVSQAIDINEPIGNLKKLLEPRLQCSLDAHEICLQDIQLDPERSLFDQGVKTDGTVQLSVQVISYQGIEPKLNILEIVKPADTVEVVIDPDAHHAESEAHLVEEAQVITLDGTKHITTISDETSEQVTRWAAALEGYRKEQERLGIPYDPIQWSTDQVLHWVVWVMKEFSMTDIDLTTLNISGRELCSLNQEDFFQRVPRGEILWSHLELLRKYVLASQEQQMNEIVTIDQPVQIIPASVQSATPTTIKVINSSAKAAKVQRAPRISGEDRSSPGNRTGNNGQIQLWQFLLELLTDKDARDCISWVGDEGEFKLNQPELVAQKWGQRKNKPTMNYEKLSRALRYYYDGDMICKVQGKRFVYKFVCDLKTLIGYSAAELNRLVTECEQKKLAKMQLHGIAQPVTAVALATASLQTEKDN
In a few lines: as §1

Another assay has as its target T4, ERG (Homo sapiens, UniProt P11308 1-479).
T4 sequence: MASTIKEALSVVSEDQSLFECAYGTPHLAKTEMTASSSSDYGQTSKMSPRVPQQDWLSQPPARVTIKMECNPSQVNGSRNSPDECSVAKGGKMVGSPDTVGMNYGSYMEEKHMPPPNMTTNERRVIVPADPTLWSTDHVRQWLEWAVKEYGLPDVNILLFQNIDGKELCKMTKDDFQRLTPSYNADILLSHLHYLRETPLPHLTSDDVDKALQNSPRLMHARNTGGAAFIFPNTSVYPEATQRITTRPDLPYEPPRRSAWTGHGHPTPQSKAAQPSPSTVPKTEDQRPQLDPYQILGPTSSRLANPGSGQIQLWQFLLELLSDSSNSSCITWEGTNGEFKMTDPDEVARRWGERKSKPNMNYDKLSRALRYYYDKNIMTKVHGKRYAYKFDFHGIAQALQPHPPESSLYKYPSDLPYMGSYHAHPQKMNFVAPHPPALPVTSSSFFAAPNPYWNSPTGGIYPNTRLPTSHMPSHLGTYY
In a few lines: as §1

The target of a further assay is ELF1 (Homo sapiens, UniProt P32519 1-619). The gist of the method:
as §1

In another assay the target is T5, EHF (Homo sapiens, UniProt Q9NZC4 1-300).
T5 sequence: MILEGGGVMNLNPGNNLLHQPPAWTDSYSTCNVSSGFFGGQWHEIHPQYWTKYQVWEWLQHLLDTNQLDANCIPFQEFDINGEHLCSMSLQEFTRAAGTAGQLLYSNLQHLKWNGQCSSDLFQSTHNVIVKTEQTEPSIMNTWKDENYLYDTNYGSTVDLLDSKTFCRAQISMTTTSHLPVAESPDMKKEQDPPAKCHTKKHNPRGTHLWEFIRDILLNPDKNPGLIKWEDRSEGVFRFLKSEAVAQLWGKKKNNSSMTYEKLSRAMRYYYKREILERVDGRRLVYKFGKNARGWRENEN
The gist of the method:
as §1

In another assay the target is SPI1 (Homo sapiens, UniProt P17947 1-270). The gist of the method: as §1
The target in the next assay is SPIB (Homo sapiens, UniProt Q01892 1-262). In a few lines: as §1
Chain of SPIB (Q01892 whole entry): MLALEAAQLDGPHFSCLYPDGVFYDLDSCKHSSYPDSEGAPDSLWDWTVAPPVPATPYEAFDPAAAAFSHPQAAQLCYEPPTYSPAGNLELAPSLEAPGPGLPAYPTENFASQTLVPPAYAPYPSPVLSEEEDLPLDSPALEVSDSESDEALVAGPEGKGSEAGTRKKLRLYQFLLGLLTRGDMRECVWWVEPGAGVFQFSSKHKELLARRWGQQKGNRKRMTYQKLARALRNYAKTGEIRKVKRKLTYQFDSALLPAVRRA
For the next assay, the target named is T6, FEV (Homo sapiens, UniProt Q99581 1-238).
T6 sequence: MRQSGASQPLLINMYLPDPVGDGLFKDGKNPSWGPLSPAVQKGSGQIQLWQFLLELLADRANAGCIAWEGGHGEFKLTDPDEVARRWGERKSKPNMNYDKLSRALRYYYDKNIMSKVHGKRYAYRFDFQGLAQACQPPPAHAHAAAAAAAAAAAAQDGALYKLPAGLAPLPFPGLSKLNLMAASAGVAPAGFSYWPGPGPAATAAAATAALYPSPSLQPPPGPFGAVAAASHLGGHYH
In a few lines:
as §1

The target in the next assay is ETV5 (Homo sapiens, UniProt P41161 1-510). The gist of the method: as §1
Chain of ETV5 (P41161 whole entry): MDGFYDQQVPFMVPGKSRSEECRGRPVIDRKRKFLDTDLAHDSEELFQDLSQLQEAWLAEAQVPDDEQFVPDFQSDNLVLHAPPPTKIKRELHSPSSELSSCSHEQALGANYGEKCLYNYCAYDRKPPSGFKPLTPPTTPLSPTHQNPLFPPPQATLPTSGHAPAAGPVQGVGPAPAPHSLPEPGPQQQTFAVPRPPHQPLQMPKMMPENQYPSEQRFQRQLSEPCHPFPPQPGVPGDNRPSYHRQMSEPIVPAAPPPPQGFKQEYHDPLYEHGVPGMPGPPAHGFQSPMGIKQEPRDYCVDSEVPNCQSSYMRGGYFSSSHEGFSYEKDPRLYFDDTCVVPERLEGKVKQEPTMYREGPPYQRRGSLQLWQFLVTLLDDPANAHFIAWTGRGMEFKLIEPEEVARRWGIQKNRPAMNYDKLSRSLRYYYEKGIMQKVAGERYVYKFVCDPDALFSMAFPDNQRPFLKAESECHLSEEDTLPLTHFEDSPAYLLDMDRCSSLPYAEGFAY
Another assay addresses T7, SPIC (Homo sapiens, UniProt Q8N5J4 1-248).
T7 sequence: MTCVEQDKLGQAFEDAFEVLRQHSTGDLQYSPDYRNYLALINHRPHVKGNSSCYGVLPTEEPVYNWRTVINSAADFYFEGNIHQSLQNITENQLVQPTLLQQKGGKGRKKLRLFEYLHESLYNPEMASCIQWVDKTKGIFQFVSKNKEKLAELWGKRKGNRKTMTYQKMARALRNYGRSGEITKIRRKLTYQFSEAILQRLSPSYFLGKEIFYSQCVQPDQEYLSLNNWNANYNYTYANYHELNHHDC
In a few lines:
as §1

For the next assay, the target named is ELF4 (Homo sapiens, UniProt Q99607 1-663). The gist of the method:
as §1

Another assay has as its target T8, ERF (Homo sapiens, UniProt P50548 1-548).
T8 sequence: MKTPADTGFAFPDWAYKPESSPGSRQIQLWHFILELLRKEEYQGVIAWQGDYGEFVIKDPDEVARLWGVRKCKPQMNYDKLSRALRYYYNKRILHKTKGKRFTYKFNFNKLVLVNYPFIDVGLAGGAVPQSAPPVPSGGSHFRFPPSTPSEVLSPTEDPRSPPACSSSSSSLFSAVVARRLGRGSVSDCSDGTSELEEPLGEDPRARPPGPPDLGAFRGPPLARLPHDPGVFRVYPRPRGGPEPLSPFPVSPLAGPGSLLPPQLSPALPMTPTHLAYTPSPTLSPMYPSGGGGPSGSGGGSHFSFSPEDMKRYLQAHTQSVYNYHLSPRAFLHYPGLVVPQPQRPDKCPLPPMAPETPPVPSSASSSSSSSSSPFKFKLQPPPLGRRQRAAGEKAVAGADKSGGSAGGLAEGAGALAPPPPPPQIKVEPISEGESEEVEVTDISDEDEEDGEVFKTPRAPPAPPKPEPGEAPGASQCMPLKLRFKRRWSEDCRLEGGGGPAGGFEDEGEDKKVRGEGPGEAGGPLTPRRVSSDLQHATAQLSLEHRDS
The gist of the method:
as §1

In another assay the target is T9, ETV3L (Homo sapiens, UniProt Q6ZN32 1-361).
T9 sequence: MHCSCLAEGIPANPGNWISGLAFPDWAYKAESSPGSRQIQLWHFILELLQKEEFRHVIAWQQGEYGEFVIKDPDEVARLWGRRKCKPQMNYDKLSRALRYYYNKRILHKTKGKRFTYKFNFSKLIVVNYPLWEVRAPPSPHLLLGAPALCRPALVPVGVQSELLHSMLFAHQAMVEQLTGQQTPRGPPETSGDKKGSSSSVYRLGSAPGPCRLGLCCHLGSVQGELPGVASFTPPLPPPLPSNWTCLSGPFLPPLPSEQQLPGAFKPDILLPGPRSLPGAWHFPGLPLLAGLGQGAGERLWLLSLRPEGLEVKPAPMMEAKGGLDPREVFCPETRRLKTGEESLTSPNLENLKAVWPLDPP
The gist of the method: as §1

Another assay concerns the target T10, ETS2 (Homo sapiens, UniProt P15036 1-469).
T10 sequence: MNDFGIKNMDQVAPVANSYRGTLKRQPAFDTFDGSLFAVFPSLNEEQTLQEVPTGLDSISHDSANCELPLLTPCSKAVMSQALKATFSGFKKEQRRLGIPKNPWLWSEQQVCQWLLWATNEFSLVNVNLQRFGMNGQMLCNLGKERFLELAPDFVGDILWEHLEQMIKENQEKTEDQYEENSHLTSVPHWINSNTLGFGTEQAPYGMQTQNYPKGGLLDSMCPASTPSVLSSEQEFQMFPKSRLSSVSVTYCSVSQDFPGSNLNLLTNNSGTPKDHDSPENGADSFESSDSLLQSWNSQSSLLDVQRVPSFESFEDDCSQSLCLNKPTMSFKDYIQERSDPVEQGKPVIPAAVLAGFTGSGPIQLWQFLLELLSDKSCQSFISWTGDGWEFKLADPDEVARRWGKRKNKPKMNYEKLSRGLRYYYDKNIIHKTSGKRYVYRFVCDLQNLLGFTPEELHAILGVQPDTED
In a few lines: as §1

A further assay deals with T11, SPDEF (Homo sapiens, UniProt O95238 1-335).
T11 sequence: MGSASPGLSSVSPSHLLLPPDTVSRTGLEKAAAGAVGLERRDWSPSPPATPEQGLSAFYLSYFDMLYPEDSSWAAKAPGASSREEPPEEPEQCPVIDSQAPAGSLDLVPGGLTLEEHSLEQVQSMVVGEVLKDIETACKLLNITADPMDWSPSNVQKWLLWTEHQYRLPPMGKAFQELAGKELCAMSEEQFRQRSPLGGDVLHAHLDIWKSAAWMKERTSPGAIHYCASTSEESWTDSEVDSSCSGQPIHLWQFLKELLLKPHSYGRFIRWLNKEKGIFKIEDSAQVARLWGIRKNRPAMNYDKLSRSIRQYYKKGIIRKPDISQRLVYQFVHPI
In a few lines: as §1

Another assay addresses T12, ELF5 (Homo sapiens, UniProt Q9UKW6-2 1-255).
T12 sequence: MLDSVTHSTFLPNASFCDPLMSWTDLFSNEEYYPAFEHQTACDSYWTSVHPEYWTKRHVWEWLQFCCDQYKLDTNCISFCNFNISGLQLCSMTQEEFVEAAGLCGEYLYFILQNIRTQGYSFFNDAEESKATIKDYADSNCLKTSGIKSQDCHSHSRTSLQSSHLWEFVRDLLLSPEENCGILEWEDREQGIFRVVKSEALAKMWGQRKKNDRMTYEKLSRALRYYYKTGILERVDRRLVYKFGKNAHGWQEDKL
The gist of the method: as §1

In a further assay the target is T13, ETV3 (Homo sapiens, UniProt P41162-2 1-143).
T13 sequence: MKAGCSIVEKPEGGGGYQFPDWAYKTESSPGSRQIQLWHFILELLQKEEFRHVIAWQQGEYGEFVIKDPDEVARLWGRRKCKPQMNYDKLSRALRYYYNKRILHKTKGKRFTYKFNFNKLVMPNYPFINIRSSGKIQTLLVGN
The gist of the method:
as §1

The target of the next assay is ETV6 (Homo sapiens, UniProt P41212 1-452). The gist of the method: as §1
Chain of ETV6 (P41212 whole entry): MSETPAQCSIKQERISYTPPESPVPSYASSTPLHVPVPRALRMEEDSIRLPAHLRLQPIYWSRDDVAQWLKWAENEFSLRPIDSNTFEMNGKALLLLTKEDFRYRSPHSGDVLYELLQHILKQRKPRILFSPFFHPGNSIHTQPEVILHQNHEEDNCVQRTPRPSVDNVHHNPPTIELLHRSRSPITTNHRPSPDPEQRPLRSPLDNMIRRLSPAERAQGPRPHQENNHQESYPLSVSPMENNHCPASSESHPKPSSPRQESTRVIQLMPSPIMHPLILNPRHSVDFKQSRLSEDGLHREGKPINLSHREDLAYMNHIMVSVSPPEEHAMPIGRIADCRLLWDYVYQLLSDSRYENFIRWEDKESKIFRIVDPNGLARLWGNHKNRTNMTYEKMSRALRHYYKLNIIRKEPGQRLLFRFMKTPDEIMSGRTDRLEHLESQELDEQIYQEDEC

Chain of ELF1 (P32519 whole entry): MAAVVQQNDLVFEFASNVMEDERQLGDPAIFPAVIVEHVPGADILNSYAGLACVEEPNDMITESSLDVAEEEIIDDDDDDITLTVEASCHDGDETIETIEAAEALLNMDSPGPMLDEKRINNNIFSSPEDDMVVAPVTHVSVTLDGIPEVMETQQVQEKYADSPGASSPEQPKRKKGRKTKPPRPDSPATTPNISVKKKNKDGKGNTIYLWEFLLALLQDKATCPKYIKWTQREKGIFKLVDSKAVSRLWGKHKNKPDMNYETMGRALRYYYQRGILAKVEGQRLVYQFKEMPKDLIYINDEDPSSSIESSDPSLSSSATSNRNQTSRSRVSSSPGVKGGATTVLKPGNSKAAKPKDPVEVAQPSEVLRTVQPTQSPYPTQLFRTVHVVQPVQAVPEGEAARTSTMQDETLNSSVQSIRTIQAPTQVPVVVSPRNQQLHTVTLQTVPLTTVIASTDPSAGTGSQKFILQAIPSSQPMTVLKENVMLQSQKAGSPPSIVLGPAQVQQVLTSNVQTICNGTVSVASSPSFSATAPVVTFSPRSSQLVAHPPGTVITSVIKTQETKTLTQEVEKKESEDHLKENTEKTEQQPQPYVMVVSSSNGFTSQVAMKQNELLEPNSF
Chain of ELF4 (Q99607 whole entry): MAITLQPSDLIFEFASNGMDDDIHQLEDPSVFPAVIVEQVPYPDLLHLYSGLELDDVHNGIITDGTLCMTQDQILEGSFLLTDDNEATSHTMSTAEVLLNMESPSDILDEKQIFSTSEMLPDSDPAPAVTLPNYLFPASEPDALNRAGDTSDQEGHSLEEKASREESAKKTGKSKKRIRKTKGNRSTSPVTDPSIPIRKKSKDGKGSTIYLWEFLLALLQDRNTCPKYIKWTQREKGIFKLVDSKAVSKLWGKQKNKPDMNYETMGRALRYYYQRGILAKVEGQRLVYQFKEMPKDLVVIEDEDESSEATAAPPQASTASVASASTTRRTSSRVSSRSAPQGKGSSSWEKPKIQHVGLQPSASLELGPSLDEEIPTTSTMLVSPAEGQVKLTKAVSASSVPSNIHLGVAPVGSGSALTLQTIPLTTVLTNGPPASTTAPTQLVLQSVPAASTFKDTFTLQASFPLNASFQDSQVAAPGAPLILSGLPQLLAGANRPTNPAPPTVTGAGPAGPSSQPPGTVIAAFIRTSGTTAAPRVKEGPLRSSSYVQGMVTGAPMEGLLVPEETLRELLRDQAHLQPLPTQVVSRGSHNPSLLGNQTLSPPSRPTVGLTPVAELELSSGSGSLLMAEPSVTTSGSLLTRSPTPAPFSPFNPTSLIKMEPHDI

Turning to TGCCAA, the binding signal with FLI1 is 1.07 fold enrichment (6-mer frequency, TF over GST control); with ELK1 it was 1.11 fold enrichment (6-mer frequency, TF over GST control); with GABPA, 1.06 fold enrichment (6-mer frequency, TF over GST control); in the assay with ERG, 1.06 fold enrichment (6-mer frequency, TF over GST control); in the assay with ELF1, 1.18 fold enrichment (6-mer frequency, TF over GST control); with EHF it was 1.09 fold enrichment (6-mer frequency, TF over GST control). The binding signal was 1.12 fold enrichment (6-mer frequency, TF over GST control) with SPI1; 1.11 fold enrichment (6-mer frequency, TF over GST control) with SPIB; 1.12 fold enrichment (6-mer frequency, TF over GST control) with FEV; 1.08 fold enrichment (6-mer frequency, TF over GST control) with ETV5; 1.08 fold enrichment (6-mer frequency, TF over GST control) with SPIC; 1.12 fold enrichment (6-mer frequency, TF over GST control) with ELF4. Further, the binding signal in the assay with ERF was 1.15 fold enrichment (6-mer frequency, TF over GST control); with ETV3L it was 1.21 fold enrichment (6-mer frequency, TF over GST control); with ETS2, 1.12 fold enrichment (6-mer frequency, TF over GST control); in the assay with SPDEF, 1.08 fold enrichment (6-mer frequency, TF over GST control); in the assay with ELF5, 1.1 fold enrichment (6-mer frequency, TF over GST control); in the assay with ETV3 it was 1.13 fold enrichment (6-mer frequency, TF over GST control). In addition, in the assay with ETV6, the binding signal was 1.08 fold enrichment (6-mer frequency, TF over GST control).
